Sampled rows, rich in hits. Any-hit rate of the full collection: about 12%.
SARS PLpro yeast: qHTS of Yeast-based Assay for SARS-CoV PLP | hit rate 0.19% among 330,000 | Potency, µM (top dose mostly 32.9 µM), for inactives: at the top dose activity, positive = growth rescue, hits mostly activators | S. cerevisiae expressing SARS-CoV PLpro, growth rescue; calls by dose curve; further: 0% is about no effect; nearly all actives have a fitted effect of over 55% in size
Pf growth 96h: Primary qHTS for delayed death inhibitors of the malarial parasite plastid, 96 hour incubation; P. falciparum luciferase reporter growth, 96 h; Potency, µM (series often up to 28.7 µM), without a hit: at the highest dose activity change, negative = inhibition, usual class: inhibitors; hit rate 6.9% among 320,000; AID 504834, 2011; further: on the % scale 0 is the no-effect control and ±100 the full control effect
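96 h incubation, 37 C, 5% CO2, of luciferase-reporter P. falciparum-infected RBCs (2% hematocrit, 0.05% parasitemia final) with test compounds; endpoint luminescence.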
NS1 function inh: qHTS Assay for Inhibitors of Influenza NS1 Protein Function; hit rate 0.4% among 270,000; Potency, µM (highest dose often 46.1 µM), without a hit: at the highest dose activity, positive = more growth; calls by dose curve; further: actives are rising curves; nearly all actives have a fitted effect of over 50% in size
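In this qHTS, NS1 from influenza A is expressed in budding yeast, where it slows growth. Cells are switched from glucose to 2% galactose medium (pH 6.0, -URA), treated with compound, and growth recovery is read at OD600.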
Pf growth 48h: Primary qHTS for delayed death inhibitors of the malarial parasite plastid, 48 hour incubation; P. falciparum luciferase growth in erythrocytes, 48 h; Potency, µM (top dose mostly 28.7 µM), for inactives: top-dose activity change, negative = inhibition, usual class: inhibitors; hit rate 5.9% among 310,000; further: on the % scale 0 is the no-effect control and ±100 the full control effect
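Luminescence readout; reporter = integrated firefly luciferase in P. falciparum. RBC culture at 2% hematocrit, 0.1% parasitemia final, 37 C/5% CO2; decreased signal taken as growth inhibition.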
AMA1 RON2 block: qHTS for Inhibitors of AMA1-RON; Towards Development of Antimalarial Drug Lead: Primary Screen. AID 720542, 2013. hit rate 0.2% among 360,000. AlphaScreen AMA1-biotinylated RON2 peptide binding. Potency, µM (series often up to 58.2 µM), for the others: at the highest dose activity change, negative = inhibition, actives largely listed as inhibitors;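 further: 0% = vehicle wells and -100% = peptide control; nearly all actives have a fitted effect of over 45% in size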
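AMA1 (3D7) with his tag at 25 nM final met compounds first, then biotinylated RON2 peptide at 25 nM; detection used donor plus acceptor beads, 10 µg/mL apiece, read by AlphaScreen after 30 min at room temperature.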
HCV inh: qHTS Assay for Inhibitors of Hepatitis C Virus (HCV); hit rate 3.4% among 340,000; Potency, µM (titrated, usually from 41.8 µM), inactives show at the highest dose activity change, negative = inhibition, actives largely listed as inhibitors; AID 651820, 2012; Huh7.5.1 HCVcc-Cre infection, luciferase reporter, 44 h; further: on the % scale 0 is the no-effect control and ±100 the full control effect
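1,000 cells/well; 4 h culture; + compound; + HCVcc-Cre (~0.5 moi); 44 h; luciferase substrate, RT 15 min; read 15 sec.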
* marks the source's active call; other numbers are inactive results; ? = inconclusive; nt = no result shown; [ ] = another dose, or the depositor's remark. Unless noted, the call rests on the fitted dose curve; in most records, active means well fitted curve in the direction sought with a large enough effect; inconclusive means small, poorly fitted or top-dose-only effect, or another doubt; inactive means no such curve, though single readings can be large; an effect the other way counts as inactive or inconclusive. Potency means the concentration at half of the fitted maximal effect.

SMILES	SARS PLpro yeast	Pf growth 96h	NS1 function inh	Pf growth 48h	AMA1 RON2 block	HCV inh
CC(NC(=O)C(=O)NCCN1CCN(C(=O)c2ccc([N+](=O)[O-])cc2)CC1)c1ccccc1 (centres undefined)	13%	13%	1%	?	8%	-17%
Cc1ccc(C(=O)N2C(CC(=O)Nc3ccc(Cl)cc3)C(=O)NC3CCCCC32)cc1 (centres undefined)	0%	2%	1%	?	-2%	?
COc1ccc(S(=O)(=O)n2ccc(C(C)Oc3ccc(-c4ccccc4)c(F)c3)n2)cc1 (centres undefined)	-2%	17µM*	7%	13µM*	0%	?
COc1cc(C(c2c(C)[nH][nH]c2=O)c2c(C)[nH][nH]c2=O)cc(Br)c1OC	-6%	7.4µM*	7%	23%	31%	14%
O=C(Nc1ccccc1)N1CC=C(c2ccccc2)CC1	-3%	nt	-54%	170%	nt	9%
Cc1ccc(NC(=S)N=Nc2c(O)n(C)c3ccc(S(=O)(=O)N4CCOCC4)cc23)cc1C	15%	-27%	?	3.3µM*	41%[11.6 µM]	8%
CCc1cc(CNC(=O)CC2C(=O)NCCN2Cc2cccc(OC)c2)on1 (centres undefined)	-1%	-6%	3%	16%	0%	11%
CCOc1ccc2nc(C)cc(Nc3cccc([N+](=O)[O-])c3)c2c1	-1%	1µM*	8%	1.7µM*	-7%	?
Cc1ccc(C)c(N2CCN(CCCNC(=O)CCC(=O)N3CCOc4ccc(Cl)cc43)CC2)c1	-2%	13%	-11%	?	nt	nt
COc1ccccc1NS(=O)(=O)c1cc(NC(=O)c2ccc(Cl)nc2)ccc1Cl	-3%	3.3µM*	16%	1.7µM*	2%	7.1µM*
COc1ccc(COc2cc(-c3cccc(OC)c3)nc3ccc(NC(=O)c4ccc(OC)cc4)cc23)cc1	4%	4.7µM*	?	13µM*	-2%	7.1µM*
COC(=O)c1ccc(OCC2c3cc(OC)c(OC)cc3CCN2C(=O)c2ccco2)cc1 (centres undefined)	-19%	?	-74%	15µM*	-14%	?
CSc1nc(N)nc2c1ncn2CC(=O)N1CCN(c2ccccn2)CC1	0%	nt	nt	nt	14%	10%
CC(C)CN(Cc1cc(=O)oc2cc3c(cc12)CCCC3)CC(C)C	-1%	?	3%	1.3µM*	-2%	10%
Nc1ccc(C(=O)OCC(=O)N2c3ccccc3Sc3ccccc32)cc1[N+](=O)[O-]	6%	?	26%	1%	-5%	?
CCC(CC)NC(=O)C1CC(=O)N(CCc2ccc(F)cc2)C1 (centres undefined)	1%	28%	10%	2%	-15%	8%
CCc1[nH]nc2c1C(c1ccsc1)C(C#N)=C(N)O2 (centres undefined)	-40%	10µM*	-13%	4%	5%	17%
Cc1ccc(NS(=O)(=O)c2cccc(C(=O)NCC(c3cccs3)N3CCOCC3)c2)cc1 (centres undefined)	-1%	?	nt	?	-8%	?
CC(C)(C)c1cc[n+](C2=C([O-])c3ccccc3C(=O)/C2=N\S(=O)(=O)c2ccccc2)cc1	-2%	4.1µM*	-3%	3.7µM*	-22%	-3%
Cc1ccc(C(=O)NCCN2C3=NC[C@@H](Cc4ccccc4)N3C[C@H]2Cc2ccc(O)cc2)cc1Br	1%	?	-2%	9.3µM*	-6%	-9%
Cc1[nH]c2ccccc2c1C(=O)C(=O)N1CCN(c2ccccc2F)CC1	-10%	?	-26%	12%	-2%	1%
O=C(NC1CCCCC1)c1ccc(N2CCOCC2)c([N+](=O)[O-])c1	-1%	?	-4%	-2%	0%	-1%
COc1cc(C(=O)Nc2ccc(C)cc2)c2ccccc2n1	-4%	17%	3%	-14%[0.00184 µM]	20%	-7%
O=C(OC1C[C@@H]2CC3C[C@H](C1)N2CC3=O)c1c[nH]c2ccccc12 (some centres undefined)	nt	13µM*	nt	13µM*	nt	nt
CCc1nn(-c2cc(Cl)ccc2OC)c2c1C(=O)CCC2	0%	?	1%	5%	-10%	14µM*
SMILES	SARS PLpro yeast	Pf growth 96h	NS1 function inh	Pf growth 48h	AMA1 RON2 block	HCV inh
CC1=C(C(=O)Nc2ccccc2C(F)(F)F)C(c2sccc2C)NC(=S)N1 (centres undefined)	1%	7%	nt	-6%	12%	?
CCOc1cc(CNc2ncnc3nc[nH]c23)ccc1OC	5%	-11%	-33%	-1%	-6%	?
Cc1cccc(NC(=S)NC2CC3CCCC(C2)N3Cc2cccs2)c1 (centres undefined)	7%	10µM*	-11%	?	-15%	?
Cn1c(CNC(=O)c2ccco2)nnc1SCC(=O)Nc1c(F)cc(F)cc1Br	0%	51%[5.75 µM]	1%	-12%	7%	15%
CC(Oc1ccc(-c2ccccc2)c(F)c1)c1ccn(S(=O)(=O)c2ccc(F)cc2)n1 (centres undefined)	13%	?	-2%	?	3%	?
COc1cccc(Cn2c(N)c(C#N)c3nc4ccccc4nc32)c1OC	3%	10µM*	3%	?	17%	-21%
CCN1CCN(C(=O)c2ccc(N3CC4CC(C3)c3cccc(=O)n3C4)c([N+](=O)[O-])c2)CC1 (centres undefined)	1%	?	nt	1%	-1%	14%
O=C(N/N=C/c1ccc(N2CCCCC2)o1)C(O)(c1ccccc1)c1ccccc1	6%	?	26%	13µM*	nt	7%
COc1ccc(CN2CCN(Cc3cc(=O)oc4cc(C)ccc34)CC2)c(OC)c1OC	-3%	9.3µM*	0%	?	-8%	?
CCOC(=O)c1c(NC(=O)CSc2nnc(CNc3ccc(F)cc3)o2)sc(C(C)=O)c1C	-7%	1.7µM*	-20%	-16%	101%	?
CC(C)NS(=O)(=O)c1ccc(NC(=O)CCc2ccccc2)cc1	1%	nt	0%	-9%	34%	-22%
CN(/N=C/c1ccc2c(c1)OCO2)c1nc(N2CCOCC2)nc(N2CCOCC2)n1	-7%	5%	nt	7%	-6%	?
CC(C)Oc1ccc(C(CCNCc2ccc(O)cc2)c2ccccc2)cc1 (centres undefined)	-2%	1.2µM*	-3%	1.2µM*	-2%	?
Cc1nc(Nc2cc(F)ccc2C)c2nnn(Cc3ccccc3)c2n1	-8%	296%	-25%	0%	0%	-23%
Cc1ccc2[nH]c(C(=O)NN=C3CCCCC3)c(-c3ccccc3)c2c1	0%	9.3µM*	?	?	67%	0%
CN(C(=O)c1ccc(NC(=O)Cc2cccc(NC(=O)C3CCCN(C(=O)C4CCC4)C3)c2)cc1)C1CC1 (centres undefined)	nt	nt	nt	nt	5%	?
CC(C)N(Cc1nccn1C)C(=O)c1cc(COc2cccc(C(F)(F)F)c2)on1	1%	-14%	-2%	10%	-1%	?
CCN(CC)C(=O)CSc1nc(N)c(C#N)c(-c2cccs2)c1C#N	2%	?	3%	?	-5%	-17%
COc1ccc(-n2c(SCC(N)=O)nc3sc4c(c3c2=O)CCC4)cc1	0%	-5%	2%	7%	-12%	10µM*

High-throughput results from PubChem.
